The list is not random: actives were taken first. Their share in the collection is about 0.99%.
NS1 function inh – qHTS Assay for Inhibitors of Influenza NS1 Protein Function; 270,000 compounds, 0.4% hits; Potency, µM (doses to about 46.1 µM); AID 2326, 2010; further: actives are rising curves; nearly all actives have a fitted effect of over 50% in size
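Compounds were scored for reversing the slow growth caused by influenza A NS1 in S. cerevisiae, measured by optical density at 600 nm. Assay medium contained 2% galactose at pH 6.0; NS1-free yeast of the same strain were the positive control.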
SARS PLP yeast – qHTS of Yeast-based Assay for SARS-CoV PLP; Potency, µM (doses to about 32.9 µM), most hits filed as activators; 330,000 compounds, 0.19% hits; S. cerevisiae expressing SARS-CoV PLpro, growth rescue; further: nearly all actives have a fitted effect of over 55% in size
AmpC inh detg – qHTS Inhibitors of AmpC Beta-Lactamase (assay with detergent) | 370,000 compounds, 0.041% hits | AID 485294, 2010 | P00811 | Potency, µM (top dose mostly 114 µM), hits mostly inhibitors | AmpC hydrolysis of nitrocefin, absorbance 480 nm, 0.01% Triton; active means well fitted curve in the direction sought with a large enough effect; inconclusive means small, poorly fitted or top-dose-only effect, or another doubt; inactive means no such curve, though single readings can be large; an effect the other way counts as inactive or inconclusive; further: nearly all actives have a fitted effect of over 25% in size
Target sequence (P00811 whole entry, looked up): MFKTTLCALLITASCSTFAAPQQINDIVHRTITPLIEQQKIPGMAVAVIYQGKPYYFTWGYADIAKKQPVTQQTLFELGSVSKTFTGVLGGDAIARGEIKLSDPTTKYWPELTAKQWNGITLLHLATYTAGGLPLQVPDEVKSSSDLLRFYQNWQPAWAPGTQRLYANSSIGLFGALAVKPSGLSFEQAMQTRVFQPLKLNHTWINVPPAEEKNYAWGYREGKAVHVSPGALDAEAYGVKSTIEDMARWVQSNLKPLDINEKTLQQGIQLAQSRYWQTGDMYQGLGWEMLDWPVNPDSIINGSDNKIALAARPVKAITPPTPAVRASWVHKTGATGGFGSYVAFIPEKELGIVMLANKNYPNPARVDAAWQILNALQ
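20 mM phosphate pH 7.0 + 0.01% (detergent screen) or 0.0001% Triton X-100; 5.3 nM AmpC reagent; cpd preinc 15 min RT; nitrocefin (800 uM stock) to start; A480 q20 s × 4 min; Activity was normalised to no-enzyme and no-compound control wells.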
AmpC no deterg – qHTS Inhibitors of AmpC Beta-Lactamase (assay without detergent) | Potency, µM (doses to about 57.1 µM), usual class: inhibitors | P00811 | 330,000 compounds, 0.52% hits | AmpC nitrocefin hydrolysis, absorbance 480 nm, 0.0001% Triton; active means well fitted curve in the direction sought with a large enough effect; inconclusive means small, poorly fitted or top-dose-only effect, or another doubt; inactive means no such curve, though single readings can be large; an effect the other way counts as inactive or inconclusive; further: nearly all actives have a fitted effect of over 20% in size
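AmpC (5.3 nM in the dispensed reagent) in 20 mM phosphate pH 7.0 with 0.01% (detergent screen) or 0.0001% Triton X-100 was preincubated with compounds for 15 min at room temperature. Nitrocefin was then added from an 800 uM solution, and hydrolysis was followed at 480 nm.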
AMA1-RON2 inh – qHTS for Inhibitors of AMA1-RON; Towards Development of Antimalarial Drug Lead: Primary Screen; AID 720542, 2013; Potency, µM (titrated, usually from 58.2 µM), hits mostly inhibitors; 360,000 compounds, 0.2% hits; Plasmodium falciparum AMA1 (3D7) - RON2 peptide interaction; AlphaScreen AMA1-biotinylated RON2 peptide binding; active means well fitted curve in the direction sought with a large enough effect; inconclusive means small, poorly fitted or top-dose-only effect, or another doubt; inactive means no such curve, though single readings can be large; an effect the other way counts as inactive or inconclusive; further: nearly all actives have a fitted effect of over 45% in size
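AMA1 (3D7) with his tag at 25 nM final met compounds first, then biotinylated RON2 peptide at 25 nM; detection used donor plus acceptor beads, 10 µg/mL apiece, read by AlphaScreen after 30 min at room temperature.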
NS1 inh valid – Assay for Inhibitors of Influenza NS1 Protein Function: Hit Validation; activity change, negative = inhibition, % at 32.9 µM; 1,400 tested, under 10 active; influenza NS1 function cell assay, 15-point titration; shares compounds with NS1 function inh; AID 492980, 2010
PR8 titer – Assay for Inhibitors of Influenza NS1 Protein Function: Influenza virus replication assay in MDCK cells infected with virus A/PR/8/34 | shares compounds with NS1 function inh | 95 compounds, 30% hits | AID 504647, 2011 | virus titer (log TCID50), log10 TCID50 at 5 µM | MDCK infected influenza A/PR/8/34, virus titer TCID50; stronger effect = lower value; call rule not given here
Of the large screens only hits and unclear results are named; the others gave an inactive call (follow-up assays come after a bar, where shown). Unless noted, the call rests on the fitted dose curve.

CCOc1ccc(-n2cc(C(=O)Nc3ccccc3OCC)c3cc(OC)c(OC)cc3c2=O)cc1	none (no result: NS1 function inh, SARS PLP yeast, AmpC no deterg, AMA1-RON2 inh)
O=C(C1=NN(c2ccccc2)C2C(=O)N(c3ccccc3Cl)C(=O)C12)c1ccccc1 (stereo not given)	NS1 function inh 5.6µM | NS1 inh valid inactive | PR8 titer inactive
O=C(CSc1nnnn1Cc1ccccc1)c1ccc(F)cc1	NS1 function inh 7.9µM | NS1 inh valid inactive
COc1cccc(N2CCN(S(=O)(=O)c3cc4c(cc3C)N(C)CCO4)CC2)c1	NS1 function inh inconclusive, AMA1-RON2 inh inconclusive
Cc1cccc(-c2nc3scc(CCNC(=O)c4ccccc4Cl)n3n2)c1	none (no result: NS1 function inh, SARS PLP yeast, AmpC no deterg, AMA1-RON2 inh)
COc1ccc(Br)c(C(=O)Nc2cc3c(cc2N2CCOCC2)n(C)c(=O)n3C)c1	none (no result: NS1 function inh, SARS PLP yeast, AmpC no deterg, AMA1-RON2 inh)
c1ccc(CC2CNc3ccccc3CN2)cc1 (stereo not given)	NS1 function inh 0.89µM | NS1 inh valid inactive
Brc1ccc2c(c1)C(c1ccc(N3CCOCC3)cc1)=NNC(c1cccs1)=N2	none
Cc1ccccc1NC(=O)c1nc(S(C)(=O)=O)ncc1N(Cc1ccco1)Cc1sccc1C	none (no result: NS1 function inh, SARS PLP yeast, AmpC no deterg, AMA1-RON2 inh)
CN(C)/C=C/C(=O)c1nnn(C2CCCCC2)c1NC1CCCCC1	NS1 function inh 7.94µM, AmpC inh detg inconclusive | NS1 inh valid inconclusive
CC1CC(C)CN(S(=O)(=O)N2CCC(C(=O)NCCc3ccccc3)CC2)C1 (stereo not given)	NS1 function inh inconclusive, AmpC inh detg inconclusive | NS1 inh valid inactive
COc1ccc(CCNC(=O)CCn2c(=O)c3cccn3c3ccc(F)cc32)cc1OC	none (no result: NS1 function inh, SARS PLP yeast, AmpC no deterg, AMA1-RON2 inh)
O=C(CSc1ccc(F)cc1)Nc1ccc2c(c1)C(=O)NC2=O	NS1 function inh 1.58µM | NS1 inh valid inactive
CN(C(=O)CSc1nnc(COc2ccccc2)o1)c1ccccc1	none (no result: NS1 function inh, SARS PLP yeast, AmpC no deterg, AMA1-RON2 inh)
Cc1cc2c(cc1S(=O)(=O)C(C)CC(=O)NC1CCC(C)CC1)OCC(=O)N2 (stereo not given)	none (no result: NS1 function inh, SARS PLP yeast, AmpC no deterg, AMA1-RON2 inh)
C/C(=N\Nc1ccccc1)c1c(O)n(Cc2ccccc2)c(=O)[nH]c1=O	NS1 function inh 10µM | NS1 inh valid inactive
CCOc1ccc(S(=O)(=O)Nc2ccccn2)c2ccccc12	NS1 function inh 1.1µM | NS1 inh valid inactive
Cc1nc(N)sc1-c1csc(Nc2ccccc2)n1	none
CCOc1ccc(C2=Nc3ccc(Br)cc3C(c3ccc(N4CCOCC4)cc3)=NN2)cc1	NS1 function inh inconclusive, AmpC inh detg inconclusive | NS1 inh valid inactive
N#CCCn1cc(C(CC(=O)c2ccc(Br)cc2)C(=O)O)c2ccccc21 (stereo not given)	NS1 function inh 8.91µM | NS1 inh valid inactive
O=C(C1=NN(c2ccccc2)C2C(=O)N(c3ccccc3)C(=O)C12)c1ccccc1 (stereo not given)	NS1 function inh inconclusive
Cc1ccc(/C=C2\SC(N3CCN(C(c4ccccc4)c4ccccc4)CC3)=NC2=O)o1	NS1 function inh 11.2µM, AMA1-RON2 inh inconclusive | NS1 inh valid inconclusive
CCCCc1ccc(-n2nc3cc(Cl)c(NC(=O)c4ccc(OC)cc4)cc3n2)cc1	none (no result: NS1 function inh, SARS PLP yeast, AmpC no deterg, AMA1-RON2 inh)
CCOc1cc(C(=S)N2CCCC2)ccc1OC	none
O=C(Nc1ccc(Cl)c(Cl)c1)Nc1cc(S(=O)(=O)N2CCOCC2)ccc1N1CCCC1	NS1 function inh 11.2µM, SARS PLP yeast inconclusive, AmpC inh detg inconclusive | NS1 inh valid inactive
O=C(COc1ccc(F)cc1Cl)Nc1cc(S(=O)(=O)N2CCOCC2)ccc1N1CCCCC1	NS1 function inh 3.55µM | NS1 inh valid inactive

Screening data: PubChem, National Center for Advancing Translational Sciences (NCATS)
